# Experimental data as given in PubChem BioAssay AID588800 (Johns Hopkins Ion Channel Center, 2011).
# Calls of active or inactive are those of the source.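 How the source made its calls: active means peak inhibition of the KCNQ2 potassium channel above 30% at some tested dose, plus a fitted dose response curve; inactive means no inhibition at any dose, or no curve.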
# Biological target: Potassium voltage-gated channel subfamily KQT member 2 (Rattus norvegicus) (UniProt O88943)
# Experiment: rat KCNQ2 channel inhibition, SAR follow-up, selectivity assay for KCNK9 inhibitor project, cell-based, FluxOR thallium flux, CRC set 2 (AID 588800)
# Conditions: KCNQ2-expressing cells; series mostly up to 30 µM
# Potassium voltage-gated channel subfamily KQT member 2 (Rattus norvegicus), sequence (O88943 whole entry, looked up): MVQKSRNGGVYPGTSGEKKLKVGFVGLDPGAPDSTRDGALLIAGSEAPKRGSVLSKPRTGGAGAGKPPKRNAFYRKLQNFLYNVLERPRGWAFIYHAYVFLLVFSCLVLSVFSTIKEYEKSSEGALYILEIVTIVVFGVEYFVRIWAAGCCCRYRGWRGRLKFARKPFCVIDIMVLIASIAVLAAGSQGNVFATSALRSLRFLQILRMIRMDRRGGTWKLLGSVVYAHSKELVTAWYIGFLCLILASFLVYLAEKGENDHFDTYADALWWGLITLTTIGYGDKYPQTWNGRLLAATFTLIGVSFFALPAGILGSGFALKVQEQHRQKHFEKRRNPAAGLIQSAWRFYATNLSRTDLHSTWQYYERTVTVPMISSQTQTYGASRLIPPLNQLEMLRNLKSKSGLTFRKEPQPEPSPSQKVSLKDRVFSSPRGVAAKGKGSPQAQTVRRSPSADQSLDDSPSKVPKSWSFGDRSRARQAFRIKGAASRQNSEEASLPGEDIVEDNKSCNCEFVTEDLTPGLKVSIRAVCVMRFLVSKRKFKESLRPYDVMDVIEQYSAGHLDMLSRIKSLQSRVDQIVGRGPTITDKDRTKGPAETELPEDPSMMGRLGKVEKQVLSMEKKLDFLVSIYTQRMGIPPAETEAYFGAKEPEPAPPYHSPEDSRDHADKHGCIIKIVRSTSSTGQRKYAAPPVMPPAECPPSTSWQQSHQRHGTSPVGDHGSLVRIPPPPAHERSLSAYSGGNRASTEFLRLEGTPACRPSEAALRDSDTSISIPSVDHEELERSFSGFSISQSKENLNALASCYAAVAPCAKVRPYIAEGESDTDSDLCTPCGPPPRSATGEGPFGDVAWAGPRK
row,Structure (SMILES),outcome
1,CCOc1ccccc1NC(=O)c1cccc(NC(=O)C2CC2)c1,inactive
2,O=C(Nc1cccc(NC(=O)c2ccccc2C(F)(F)F)c1)c1ccccc1,inactive
3,O=C(Nc1cccc(NC(=O)c2ccc(Cl)cc2)c1)c1ccccc1,inactive
4,CCOc1ccccc1NC(=O)c1cccc(NC(=O)c2ccccc2Cl)c1,inactive
5,CC(C)n1c(-c2ccco2)n[nH]c1=S,inactive
6,Cc1ccc(-c2n[nH]c(=S)n2C(C)C2CC3CCC2C3)cc1 (stereo not given),inactive
7,O=C(Nc1cccc(NC(=O)c2ccoc2)c1)c1ccccc1,inactive
8,Cc1ccc(C(=O)Nc2cccc(NC(=O)c3ccccc3)c2)cc1,inactive
9,COc1ccccc1NC(=O)c1cccc(NC(=O)C2CCCCC2)c1,inactive
10,Cc1cccc(C(=O)Nc2cccc(NC(=O)c3ccco3)c2)c1,inactive
11,CCOc1ccccc1NC(=O)c1cccc(NC(=O)c2cccc(C)c2)c1,inactive
12,O=C(Nc1cccc(NC(=O)c2cccnc2)c1)c1ccccc1,inactive
13,Cc1cccc(C(=O)Nc2cccc(NC(=O)c3ccccc3Cl)c2)c1,inactive
14,CCOc1ccccc1NC(=O)c1cccc(NC(=O)CC2CCCCC2)c1,inactive
15,COc1cccc(-c2n[nH]c(=S)n2C(C)C2CC3CCC2C3)c1 (stereo not given),inactive
16,Cc1cccc(C(=O)Nc2cccc(NC(=O)c3ccccc3C(F)(F)F)c2)c1,inactive
17,Cc1cccc(C(=O)Nc2cccc(NC(=O)c3ccccc3C)c2)c1,inactive
18,Cc1cccc(C(=O)Nc2ccccc2NC(=O)c2ccccc2)c1,inactive

row,Structure (SMILES),outcome
1,Cc1cccc(C(=O)Nc2cccc(NC(=O)c3ccccc3OC(F)(F)F)c2)c1,inactive
2,CCOc1ccccc1NC(=O)c1cccc(NC(=O)c2ccc(C(F)(F)F)cc2)c1,inactive
3,CCOc1ccccc1NC(=O)c1cccc(NC(=O)C2CCCC2)c1,inactive
4,Cc1ccccc1C(=O)Nc1cccc(NC(=O)c2ccccc2)c1,inactive
5,Cc1ccccc1-c1n[nH]c(=S)n1C(C)C1CC2CCC1C2 (stereo not given),inactive
6,CC(c1ccccc1)n1c(-c2ccco2)n[nH]c1=S (stereo not given),inactive
7,CCOc1ccccc1NC(=O)c1cccc(NC(=O)C(C)(C)C)c1,inactive
8,COc1ccccc1C(=O)Nc1cccc(NC(=O)c2ccccc2)c1,inactive
9,Cc1cccc(C(=O)Nc2cccc(NC(=O)c3ccccc3)c2)c1,inactive
10,CCOc1ccccc1NC(=O)c1cccc(C(=O)NC2CCCC2)c1,inactive
11,Cc1cccc(C(=O)Nc2cccc(NC(=O)c3ccccc3C(C)C)c2)c1,inactive
12,O=C(Nc1cccc(NC(=O)c2ccsc2)c1)c1ccccc1,inactive
13,CCOc1cccc(NC(=O)c2cccc(NC(=O)C3CCCC3)c2)c1,inactive
14,CC(C1CC2CCC1C2)n1c(-c2cccc(Cl)c2)n[nH]c1=S (stereo not given),inactive
15,COc1ccc(C(=O)Nc2cccc(NC(=O)c3ccccc3)c2)cc1,inactive
16,O=C(Nc1cccc(NC(=O)c2ccc(C(F)(F)F)cc2)c1)c1ccccc1,inactive
17,CCOc1ccccc1NC(=O)c1cccc(NC(=O)C2CCCCC2)c1,inactive
